Bioassay records from PubChem BioAssay.
Giardia FBPA inh: blocks Giardia fructose-bisphosphate aldolase activity | Potency, µM (titrated, usually from 59.6 µM), for inactives: top-dose activity, negative = inhibition, hits mostly inhibitors | hit rate 0.71% among 290,000 | purified Giardia FBPA | AID 2451 | A8B2U2; further: potency means the concentration at half of the fitted maximal effect; on the % scale 0 is the no-effect control and ±100 the full control effect; nearly all actives have a fitted effect of over 55% in size
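Giardia FBPA (40 nM reagent) was preincubated 10 min at RT with compound (up to 57.5 uM final), then substrate plus GAPDH/TPI/NAD/arsenate coupling system with diaphorase/resazurin was added; resorufin fluorescence (525/598 nm) was read after 20 min.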
LmPK inhibitor: inhibitors of Leishmania mexicana pyruvate kinase | Q27686 | hit rate 0.37% among 290,000 | purified LmPK, Kinase-Glo ATP luminescence, 1 h | Potency, µM (doses to about 57.5 µM), for the others: at the top dose activity change, negative = inhibition, hits mostly inhibitors; further: potency means the concentration at half of the fitted maximal effect; on the % scale 0 is the no-effect control and ±100 the full control effect
Target sequence (Q27686 whole entry, looked up): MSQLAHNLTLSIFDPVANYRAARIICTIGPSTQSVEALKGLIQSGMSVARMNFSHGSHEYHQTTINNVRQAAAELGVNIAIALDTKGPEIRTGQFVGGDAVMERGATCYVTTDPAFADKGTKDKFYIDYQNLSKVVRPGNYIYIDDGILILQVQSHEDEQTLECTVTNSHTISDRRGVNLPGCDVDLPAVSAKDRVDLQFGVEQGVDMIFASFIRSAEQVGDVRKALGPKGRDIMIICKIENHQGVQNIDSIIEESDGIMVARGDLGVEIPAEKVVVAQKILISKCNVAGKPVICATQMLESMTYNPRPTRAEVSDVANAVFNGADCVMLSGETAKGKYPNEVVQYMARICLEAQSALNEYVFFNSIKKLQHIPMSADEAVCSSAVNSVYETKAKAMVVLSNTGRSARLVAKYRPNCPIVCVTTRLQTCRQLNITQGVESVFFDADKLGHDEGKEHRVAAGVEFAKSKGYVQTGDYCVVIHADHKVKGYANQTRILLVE
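ATP generated from ADP (0.1 mM) and PEP (0.5 mM) by 0.1 nM LmPK over 1 h at room temperature (pH 7.2 imidazole buffer) was detected by coupled luciferase luminescence. Values were normalized to uninhibited and no-enzyme wells.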
Shiga inhibitor: Shiga toxin inhibition. hit rate 9.2% among 290,000. inhibition, % at 38.7 µM. Vero cells, Shiga toxin protein synthesis inhibition reporter; in the data active means inhibition mostly above about 28%, no sharp cut-off; inactive means mostly below about 43%; further: 0% is about no effect
RE007 growth inh: less growth of the S. pombe RE007 Vpr strain. S. pombe RE007 Vpr strain, BacTiter-Glo ATP luminescence, 24 h. Potency, µM (doses to about 92.2 µM), inactives show at the top dose activity change, negative = less growth, actives largely listed as inhibitors. hit rate 0.21% among 360,000; active means well fitted falling curve with a large enough effect; inconclusive means small, poorly fitted or top-dose-only effect; inactive means no such curve, though single readings can be large or run the other way; further: potency means the concentration at half of the fitted maximal effect; on the % scale 0 is the no-effect control and ±100 the full control effect; nearly all actives have a fitted effect of over 50% in size
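Fission yeast strain RE007, carrying one chromosomally integrated HIV-1 vpr copy, was seeded at OD 0.01 in PMG+AL medium with 23 nL pinned compound. After 24 h at 30 °C and 99% humidity, viability was read by BacTiter-Glo luminescence.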
TbPYK inhibitor: blocks Trypanosoma brucei pyruvate kinase. Q57TT1. TbPYK enzyme, Kinase-Glo Plus ATP luminescence, 45 min. Potency, µM (highest dose often 76.8 µM), without a hit: at the highest dose activity, negative = inhibition, hits mostly inhibitors. hit rate 0.12% among 410,000. AID 624173; further: potency means the concentration at half of the fitted maximal effect; on the % scale 0 is the no-effect control and ±100 the full control effect; nearly all actives have a fitted effect of over 50% in size
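Luminescence from Kinase-Glo Plus, added after a 45-minute room-temperature reaction, served as the end-point read-out. The enzyme and substrate were preincubated with compound before ADP (130 uM final) initiated turnover. Concentration-effect curves came from normalized qHTS data.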
Cycloheximide cs: affects cycloheximide protein synthesis inhibition readout, counter-screen. AID 2314. hit rate 12% among 300,000. cell reporter, cycloheximide protein synthesis inhibition counterscreen. max response, %; in the data active means max response mostly above about 13%, no sharp cut-off; inactive means mostly below about 14%; further: read at 38.3 µM for the half of the compounds with a filed dose; 0% is about no effect
Numbers without * were called inactive; ? = inconclusive; / = no result shown; + = active, no number; [ ] = remark or other dose. Shown is part of a subset that was picked to be rich in hits. Unless noted, the call rests on the fitted dose curve; in most records, active means well fitted curve in the direction sought with a large enough effect; inconclusive means small, poorly fitted or top-dose-only effect, or another doubt; inactive means no such curve, though single readings can be large; an effect the other way counts as inactive or inconclusive.

SMILES	Giardia FBPA inh	LmPK inhibitor	Shiga inhibitor	RE007 growth inh	TbPYK inhibitor	Cycloheximide cs
CC(=O)O[C@H]1C[C@@]2(C)[C@@H](C[C@@H](O)[C@H]3[C@@]4(C)CC[C@@H](O)[C@@H](C)[C@@H]4CC[C@@]32C)/C1=C(\CCC=C(C)C)C(=O)O	/	/	/	12%	2%	/
C=CCn1c(Cc2c[nH]c3ccccc23)n[nH]c1=S	-9%	-20%	13	6%	13µM*	12*
Cc1ccc2nc(SC(C)C(=O)N3CCOCC3)[nH]c2c1 (configuration not stated)	-13%	1%	79*	-6%	-6%	44*
CCN(CC(=O)Nc1c(F)cccc1F)C(=O)C1CC(=O)N(CCc2ccc(OC)c(OC)c2)C1 (configuration not stated)	/	/	/	5%	5%	/
CC(=O)Nc1nc(C)c(-c2csc(Nc3ccccn3)n2)s1	-9%	1%	90*	-4%	-3%	37*
Cc1ccc(C2=NN=C(NC(=O)C(F)(F)F)SC2)cc1	1%	-7%	111*	64%	-18%	27*
O=C(/C=C/c1ccco1)NCc1ccc(F)cc1	-1%	10%	20	-7%	?	19*
N#Cc1c(C(F)(F)F)cc(-c2cccs2)nc1SCC(=O)Nc1ccccc1F	/	/	/	/	-10%	/
COc1cccc(-n2c(Cn3nc(C(F)(F)F)cc3C)n[nH]c2=S)c1	-13%	-6%	-3	/	4µM*	-3
COc1ccc2c(c1)OC(C)(C)C(c1ccccc1)C2c1ccc(OCCN2CCCC2)cc1 (configuration not stated)	/	/	/	/	2%	/
CCOC(=O)C1CCCN(C(=O)CSc2ccccc2)C1 (configuration not stated)	7%	-4%	64*	31%	34%	43*
CN(CC(=O)Nc1ccccc1Cl)CC(=O)Nc1sc2c(c1C(N)=O)CCC2	/	/	/	-13%	-4%	/
CC1CN(C(=O)c2ccc(COc3ccc(C(C)C)cc3)o2)CC(C)O1 (configuration not stated)	0%	3%	195*	0%	-4%	54*
O=C(NCC1CCCO1)c1cc(-c2ccc(F)cc2)no1 (configuration not stated)	/	-7%	97*	0%	-4%	45*
COc1ccc(-c2nnc3c4ccccc4c(-c4ccccc4)nn23)cc1	/	/	/	/	4%	/
Cc1cc(NS(=O)(=O)c2ccc(Nc3nc(-c4ccc(O)cc4)cs3)cc2)no1	13%	3%	-7	15%	-14%	-1
COc1ncccc1C(=O)N1CCCC(N2CCN(c3cccc(Cl)c3)CC2)C1 (configuration not stated)	/	0%	-4	-3%	-5%	9
COc1ccc(-c2csc(NC(=O)c3ccoc3C)n2)cc1	-9%	0%	153*	10%	-12%	41*
CC(C)c1ccc(NC2CCCN(C(=O)c3cccs3)C2)cc1 (configuration not stated)	-11%	5%	23*	-14%	-15%	32*
CCCn1c(N)c(C(=O)CSc2nnc(-c3cccs3)n2C2CC2)c(=O)[nH]c1=O	/	/	/	-15%	-1%	/
Cc1ccc(NC(=O)c2sc(C)nc2C)c(C)c1	-6%	1%	36*	6%	4%	17*
CCc1cccc(NC(=O)Nc2cccs2)c1	-17%	-1%	+	-9%	-13%	28*
CC(C)(C)c1cc(CN(CCO)CCO)c(O)c(C(C)(C)C)c1	-10%	4%	1	11%	3%	-2
Cc1ccnc(SCC(=O)c2cc3ccccc3o2)n1	-15%	1%	25	19%	6%	13*
COc1cccc(C(=O)NC(=S)Nc2ccc(N(C)C)cc2)c1	-5%	-4%	102*	-16%	5%	34*
SMILES	Giardia FBPA inh	LmPK inhibitor	Shiga inhibitor	RE007 growth inh	TbPYK inhibitor	Cycloheximide cs
CC(=O)NCCNc1nc(-c2ccccc2C)nc2ccccc12	1%	/	/	/	/	/
CCc1ccccc1N1CC(c2nc3ccccc3n2CCC2CCCCC2)CC1=O (configuration not stated)	/	/	/	/	0%	/
Cc1ccc(/C=C/C(=O)Nc2nccs2)o1	?	-23%	108*	5%	?	55*
Cc1ccc(/C=N/n2c(-c3ccco3)n[nH]c2=S)cc1	4%	-2%	-7	-14%	?	-2
COc1ccc(O[C@H]2C=C[C@@H](c3ccccc3)O[C@H]2COC(=O)CC/C(C)=N\O[C@@H](C)c2cc(-c3c(C)cc(C)cc3C)no2)cc1	1%[12.9 µM]	/	/	/	/	/
CCc1ccc(-c2cc(C(=O)N/N=C/c3c[nH]c4ccccc34)[nH]n2)cc1	-1%	4%	106*	3%	5%	35*
CCCn1c(=O)n(C)c(=O)c2c(SCC(=O)Nc3cc(C)on3)nc(C(C)(C)C)nc21	/	/	/	22%	-6%	/
COc1ccc2c(c1)CCC1C2=NN(/C(C)=C/C(C)=O)C1c1cccc(F)c1 (configuration not stated)	-28%	-1%	47*	2%	-10%	32*
CCCOc1ncnc2c1[nH]c1ccccc12	-6%	2%	60	?	5%	42*
O=c1c2ccccc2nnn1CSc1nc2ccccc2c(=O)n1Cc1ccco1	0%	0%	-5	24%	-6%	-2
CCCCOc1ccc(C(=O)Nc2ccncc2)cc1	-2%	-11%	94*	9%	-5%	26*
COc1ccc(NC(=O)c2cc(-c3cccs3)on2)cc1OC	11%	4%	36	11%	-6%	24*
O=C(O)/C=C\C(=O)Nc1ccccc1C#Cc1ccc(Br)cc1	-9%	1%	89*	45µM*	8%	56*
O=[N+]([O-])c1cc(Cl)ccc1-c1nc(-c2ccncc2)no1	2%	0%	42*	1%	1%	19
CCOC(=O)c1ccc2nc(NC(=O)c3ccco3)sc2c1	0%	?	35*	0%	-10%	27*
CC(C)[C@@H](CO)NS(=O)(=O)c1ccc(Br)cc1F	/	/	/	4%	-2%	/
C/C(=N\NC(=O)Cc1csc(N2CCOCC2)n1)c1ccccc1	7%	5%	10	1%[3.69 µM]	/	-1
O=C(N/N=C\c1cc(Br)cs1)c1ccncc1	-8%	-3%	36	2%	1%	1
c1ccc(Nc2nc(-c3cccnc3)cs2)nc1	0%	-18%	104*	-10%	-1%	57*
Fc1ccccc1CSc1nnc(-c2cccs2)o1	2%	-5%	88*	2%	7%	44*
COc1cc2[nH]c(C(=O)Nc3ccc4c(c3)OCCO4)cc2c(OC)c1OC	/	3%	91*	-21%	-7%	40*
NCCc1c[nH]c2ccc(O)cc12	-25%	/	-13	/	/	42*
O=Nc1c2cc(-c3ccccc3)[nH]nc-2c2ccccc12	-1%	?	101*	?	?	37*
Cc1cc(C(=O)NNC(=S)Nc2cccc(C(F)(F)F)c2)nn1C	/	-2%	33	-1%	-23%	18*
CC(=O)c1c(C)nc(-c2ccccc2)nc1N	?	1%	58*	-2%	4%	29*
Cc1ccc(C(=O)N(C)CC(=O)Nc2ccc(N3CCOCC3)cc2)s1	/	/	/	5%	-3%	/
